# Test results reported in PubChem BioAssay (Tox21).
# Records with an inconclusive call do not appear. Unmarked numbers belong to inactive results. Calls of active or inactive are those of the source. Calls come from the whole dose curve; as a rule, active = well fitted cell-killing curve with a large enough effect in the repeat runs; inconclusive = weak or mixed curves, or effect the other way; inactive = flat fitted curve, though single readings scatter.
# Test: cAMP Responsive Elements (CRE) small molecule antagonists, cell-based qHTS assay: qHTS cell viability counter screen (AID 2060913); note: nearly all actives have a fitted effect of over 40% in size
# Conditions: CRE-bla HEK293T viability, CellTiter-Glo luminescence, 5 h; series mostly up to 92.4 µM; viability change, negative = cytotoxic: at the top concentration
# In short: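 Cytotoxicity counter screen multiplexed with the CRE-bla antagonist read: HEK293T cells in DMEM with dialyzed FBS and 25 mM HEPES were treated 3 hrs under 0.25 uM final NKH477, then viability measured by CellTiter-Glo luminescence.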
# % is set by controls: 0 for no effect and ±100 for the full control effect.
Compound,"viability change, negative = cytotoxic",Potency
C[C@@H]1CN(c2c(F)c(F)c3c(=O)c(C(=O)O)cn(C4CC4)c3c2F)C[C@H](C)N1,-1.63% [at 18.9 µM],
O=S(=O)(O)CCS,,inactive
CCCCC(CC)COS(=O)(=O)O (stereo not given),-2.47%,
C1COCCN1,,inactive
CC(=O)C=O,11.2%,
CC(=O)CC(c1ccccc1)c1c(O)c2ccccc2oc1=O (stereo not given),,inactive
CC(C)(C)c1cc(CCC(=O)OCC(COC(=O)CCc2cc(C(C)(C)C)c(O)c(C(C)(C)C)c2)(COC(=O)CCc2cc(C(C)(C)C)c(O)c(C(C)(C)C)c2)COC(=O)CCc2cc(C(C)(C)C)c(O)c(C(C)(C)C)c2)cc(C(C)(C)C)c1O,0.609% [at 42.5 µM],
F[B-](F)(F)F,,inactive
O=C(O)Cc1cn(-c2ccccc2)nc1-c1ccc(Cl)cc1,-1.67% [at 42.5 µM],
CC(C(=O)O)c1ccc2c(c1)Cc1cccnc1O2 (stereo not given),1.73% [at 42.5 µM],
CCOC(=O)C(=O)c1csc(NC=O)n1,-5.1% [at 42.5 µM],
CCCC(=O)C(C)=O,4.18%,
CCc1c(C)cc(N)c(CC)c1N,-2.05%,
COc1cc(OC)nc(O[C@H](C(=O)O)C(OC)(c2ccccc2)c2ccccc2)n1,2.37% [at 42.5 µM],
C=CC(C)(C)C,,inactive
CC(C)[C@H]1CC[C@@H](C)CC1=O,2.36%,
CCCCCCCCCCCCCCCCCC(=O)OCC(O)CO (stereo not given),,inactive
Nc1nc(Cl)nc2c1ncn2[C@H]1C[C@H](O)[C@@H](CO)O1,8.23%,
CCCCCCCCOCCC#N,1.03%,
COc1cccc(N(C)C(=S)Oc2ccc3c(c2)CCCC3)n1,-4.21% [at 42.5 µM],

Compound,"viability change, negative = cytotoxic",Potency
CCOC(=O)c1ccc(OCCN2C[C@H](O)[C@@H](O)[C@H](O)[C@H]2CO)cc1,2.76% [at 42.5 µM],
[O]=[Bi],-2.63% [at 8.39 µM],
CCCCCCOC(=O)CCCCC(=O)OCCCCCC,3.46%,
Nc1ccc2cc3ccc(N)cc3nc2c1,,inactive
Brc1ccc(-c2ccccc2)cc1,0.547%,
O=C(O)C(=O)Cc1ccccc1,9.83%,
CC(C)(C)C(=O)C(Oc1ccc(Cl)cc1)n1ccnc1 (stereo not given),2.96% [at 42.5 µM],
Cc1oc2c(NC(=O)c3c(Cl)cccc3Cl)cccc2c1C(C)(C)O,-5.8%,
CC(=O)Nc1ccc(C)c(Cl)c1,2.39%,
Nc1cc(=O)[nH]c(N)n1,8.59% [at 42.5 µM],
Cn1cc[nH]c1=S,,inactive
CC1CCC(CO)CC1 (stereo not given),-2.49%,
CCCCCC[C@@H](O)C/C=C\CCCCCCCC(=O)OC,-11.1%,
O=C(N[C@@H](Cc1ccccc1)[C@@H](O)C(=O)N1C[C@@H](O)[C@@H](O)C1)c1cc2cc(Cl)ccc2[nH]1,0.337%,
O=C(O)COCC(=O)O,3.56%,
COc1cccc([C@H](O)C2CCN(CCc3ccc(F)cc3)CC2)c1OC,-8.49%,
CC1OC1C1CCC2(C)OC2C1 (stereo not given),0.107%,
COc1cc2c(cc1N)oc1ccccc12,-2.13%,
CCCCCCCCCCCCCCCC,3.73%,
C[C@@H]1C[C@H]2[C@@H]3CCC4=CC(=O)C=C[C@]4(C)[C@@]3(F)[C@@H](O)C[C@]2(C)[C@@]1(O)C(=O)COP(=O)(O)O,2.37%,

# Test: cAMP Responsive Elements (CRE) small molecule agonists, cell-based qHTS assay: qHTS cell viability counter screen (AID 2060914); note: nearly all actives have a fitted effect of over 50% in size
# Conditions: CRE-bla HEK293T viability, CellTiter-Glo luminescence, 5 h; series mostly up to 92.4 µM; activity change, negative = cytotoxicity: at the top concentration
# In short: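 Luminescence read-out (CellTiter-Glo, 30 min RT) of ATP-based viability in CRE-bla HEK 293T cells, run in the same wells as the β-lactamase reporter assay after 3 h compound treatment at 37 °C.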
Compound,"activity change, negative = cytotoxicity",Potency
C[C@@H]1CN(c2c(F)c(F)c3c(=O)c(C(=O)O)cn(C4CC4)c3c2F)C[C@H](C)N1,-12.9% [at 18.9 µM],
O=S(=O)(O)CCS,,inactive
CCCCC(CC)COS(=O)(=O)O (stereo not given),-6.44%,
C1COCCN1,,inactive
CC(=O)C=O,15%,
CC(=O)CC(c1ccccc1)c1c(O)c2ccccc2oc1=O (stereo not given),,inactive
CC(C)(C)c1cc(CCC(=O)OCC(COC(=O)CCc2cc(C(C)(C)C)c(O)c(C(C)(C)C)c2)(COC(=O)CCc2cc(C(C)(C)C)c(O)c(C(C)(C)C)c2)COC(=O)CCc2cc(C(C)(C)C)c(O)c(C(C)(C)C)c2)cc(C(C)(C)C)c1O,-0.902% [at 42.5 µM],
F[B-](F)(F)F,,inactive
O=C(O)Cc1cn(-c2ccccc2)nc1-c1ccc(Cl)cc1,-1.09% [at 42.5 µM],
CC(C(=O)O)c1ccc2c(c1)Cc1cccnc1O2 (stereo not given),6.63% [at 42.5 µM],
CCOC(=O)C(=O)c1csc(NC=O)n1,-1.86% [at 42.5 µM],
CCCC(=O)C(C)=O,13.1%,
CCc1c(C)cc(N)c(CC)c1N,4.1%,
COc1cc(OC)nc(O[C@H](C(=O)O)C(OC)(c2ccccc2)c2ccccc2)n1,3.94% [at 42.5 µM],
C=CC(C)(C)C,-0.611%,
CC(C)[C@H]1CC[C@@H](C)CC1=O,-1.07%,
CCCCCCCCCCCCCCCCCC(=O)OCC(O)CO (stereo not given),,inactive
Nc1nc(Cl)nc2c1ncn2[C@H]1C[C@H](O)[C@@H](CO)O1,1.23%,
CCCCCCCCOCCC#N,-2.84%,
COc1cccc(N(C)C(=S)Oc2ccc3c(c2)CCCC3)n1,-14.2% [at 42.5 µM],

Compound,"activity change, negative = cytotoxicity",Potency
CCOC(=O)c1ccc(OCCN2C[C@H](O)[C@@H](O)[C@H](O)[C@H]2CO)cc1,12% [at 42.5 µM],
[O]=[Bi],-8.94% [at 8.39 µM],
CCCCCCOC(=O)CCCCC(=O)OCCCCCC,22.8%,
Nc1ccc2cc3ccc(N)cc3nc2c1,15.4% [at 42.5 µM],
Brc1ccc(-c2ccccc2)cc1,1.92%,
O=C(O)C(=O)Cc1ccccc1,13.2%,
CC(C)(C)C(=O)C(Oc1ccc(Cl)cc1)n1ccnc1 (stereo not given),4.19% [at 42.5 µM],
Cc1oc2c(NC(=O)c3c(Cl)cccc3Cl)cccc2c1C(C)(C)O,-23.1%,
CC(=O)Nc1ccc(C)c(Cl)c1,-2.66%,
Nc1cc(=O)[nH]c(N)n1,-4.19% [at 42.5 µM],
Cn1cc[nH]c1=S,,inactive
CC1CCC(CO)CC1 (stereo not given),4.89%,
CCCCCC[C@@H](O)C/C=C\CCCCCCCC(=O)OC,-2.83%,
O=C(N[C@@H](Cc1ccccc1)[C@@H](O)C(=O)N1C[C@@H](O)[C@@H](O)C1)c1cc2cc(Cl)ccc2[nH]1,10.1%,
O=C(O)COCC(=O)O,5.92%,
COc1cccc([C@H](O)C2CCN(CCc3ccc(F)cc3)CC2)c1OC,3.75%,
CC1OC1C1CCC2(C)OC2C1 (stereo not given),-9.22%,
COc1cc2c(cc1N)oc1ccccc12,16.2%,
CCCCCCCCCCCCCCCC,-4.99%,
C[C@@H]1C[C@H]2[C@@H]3CCC4=CC(=O)C=C[C@]4(C)[C@@]3(F)[C@@H](O)C[C@]2(C)[C@@]1(O)C(=O)COP(=O)(O)O,0.41%,
